This is an account of results in PubChem BioAssay (NCI).

The nature of experiment [1]: NCI Yeast Anticancer Drug Screen. Data for the rad50 strain (AID 155).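 Further: 0% = growth of vehicle-only cultures of the same strain.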 As to conditions: S. cerevisiae rad50 strain growth inhibition; at 50.0 µM; stronger effect = higher value. Put shortly:
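A DNA repair-deficient yeast mutant serves as the test organism; compound-induced growth inhibition is calculated against vehicle-treated cells.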

Experiment [2] can be described thus: NCI Yeast Anticancer Drug Screen. Data for the mec2-1 strain (AID 157). As to conditions: S. cerevisiae mec2-1 strain, at 50.0 µM, stronger effect = higher value. A digest of the protocol: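 Mutant yeast (mec2-1) grown with compound; growth inhibition relative to vehicle control reported.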
Experiment [3] in a line: NCI Yeast Anticancer Drug Screen. Data for the sgs1 mgt1 strain (AID 161).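 Further: 0% = growth of cultures given vehicle only.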 As to conditions: S. cerevisiae sgs1 mgt1 strain, at 50.0 µM, stronger effect = higher value. A digest of the protocol:
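Yeast cells carrying a defined DNA-repair defect were exposed to test compounds. Growth inhibition was measured relative to vehicle-treated controls.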

The nature of experiment [4]: NCI Yeast Anticancer Drug Screen. Data for the cln2 rad14 strain (AID 165).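 Further: 0% = growth equal to vehicle treated cultures.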 Particulars: S. cerevisiae cln2 rad14 strain, at 50.0 µM, stronger effect = higher value. A digest of the protocol:
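Readout is yeast growth inhibition versus vehicle-treated controls, using a strain with cln2 and rad14 alterations exposed to compound.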

Experiment [5] can be described thus: NCI Yeast Anticancer Drug Screen. Data for the bub3 strain (AID 167). As to conditions: S. cerevisiae bub3 mutant strain, at 50.0 µM, stronger effect = higher value. A digest of the protocol:
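Inhibition values come from growth of compound-treated mutant yeast normalised to vehicle-treated controls.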

A short description of experiment [6]: NCI Yeast Anticancer Drug Screen. Data for the mlh1 rad18 strain (AID 175). Particulars: S. cerevisiae mlh1 rad18 strain growth inhibition; at 50.0 µM; stronger effect = higher value. A digest of the protocol: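 Genetically defined yeast (DNA repair-deficient) exposed to compounds; growth inhibition determined relative to vehicle.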

The panel holds about 79,000 compounds, 15% with a hit somewhere; the sample as a whole holds those more often. A number with no mark means an inactive call. Active and inactive are the calls of the source. No stated cut-off is given here; in the data, active means growth inhibition above about 70%; inactive means the rest.

As to `COc1cc(CCN(C)C)c([N+](=O)[O-])cc1OC`, the growth inhibition is 7.9% in experiment [1]; 21.6% in experiment [2]; 19.3% in experiment [3]; 17% in experiment [4]; 0.2% in experiment [5]; 34.7% in experiment [6].

Regarding `CCOC(=O)/C(=C/c1ccc[nH]1)P(=O)(OCC)OCC`, the growth inhibition in experiment [1] is -28.6%; in experiment [2], -26.1%; in experiment [3] it was -31.8%; in experiment [4] it was 5.65%; in experiment [5], 6.6%; in experiment [6], -42.1%.

For `CCC1(c2ccccc2)C(=O)N(C)C(=O)N(CCCl)C1=O` (stereo unspecified), the growth inhibition was 12.5% in experiment [1]; 8.15% in experiment [2]; -0.8% in experiment [3]; -34.5% in experiment [4]; 22.3% in experiment [5]; 3.85% in experiment [6].

In the case of `Fc1ccc(C(Cl)(Cl)Cl)cc1`, the growth inhibition is -8.9% in experiment [1]; -33.5% in experiment [2]; 2.75% in experiment [3]; -17.2% in experiment [4]; -17.1% in experiment [5]; 6.2% in experiment [6].

With `C1CN1Sc1nc(SN2CC2)nc(SN2CC2)n1`, the growth inhibition in experiment [1] is -1.35%; in experiment [2], -5.55%; in experiment [3] it was 19.7%; in experiment [4], -73%; in experiment [5], 11.8%; in experiment [6], 27.3%.

Take `Cc1csc(CP(=O)(OC(C)C)OC(C)C)n1`: the growth inhibition in experiment [1] was -22.6%; in experiment [2] it was -47%; in experiment [3] it was -21.6%; in experiment [4] it was -13.2%; in experiment [5] it was 3.35%; in experiment [6], -5.8%.

Consider `COC1=CC(=Nc2ccc(N(CCCl)CCCl)cc2)C=CC1=O`, for which the growth inhibition in experiment [1] was 17.6%; in experiment [2], 26.8%; in experiment [3] it was 14.3%; in experiment [4], 11.4%; in experiment [5] it was 15.1%; in experiment [6], 28.6%.

Turning to `COC(=O)C1C(O)CC2(O)CC(O)CC(O)C(O)CCC(O)CC(O)CC(=O)OC(C)C(C)C(O)C(C)/C=C/C=C/C=C/C=C/C=C/C=C/C=C/C(OC3OC(C)C(O)C(N)C3O)CC1O2` (stereo unspecified), the growth inhibition is -6.8% in experiment [1]; 6.95% in experiment [2]; -4.9% in experiment [3]; 6.15% in experiment [4]; 1.6% in experiment [5]; -3.7% in experiment [6].

On to `COc1cc2c(cc1O)CC1CC(=O)CCN1C2` (stereo unspecified), for which the growth inhibition in experiment [1] is -3.4%; in experiment [2] it was 4.5%; in experiment [3], -12.1%; in experiment [4], -6.85%; in experiment [5], -10.8%; in experiment [6], -0.75%.

On to `C[N+](C)(C)CC1CCCCCCCCCCC1=O` (stereo unspecified), for which the growth inhibition in experiment [1] was -4.85%; in experiment [2], -10.4%; in experiment [3], -25.2%; in experiment [4] it was 7.75%; in experiment [5], -16.4%; in experiment [6], -9.75%.

For the molecule `CCC[CH2][Sn]1([CH2]CCC)[O]C(=O)c2ccc(N)cc2[O]1`, the growth inhibition in experiment [1] was 87.3% (active); in experiment [2], 92.5% (active); in experiment [3], 89.5% (active); in experiment [4] it was 89.4% (active); in experiment [5] it was 89.1% (active); in experiment [6], 89.8% (active).

Take `CN1CN(c2ccccc2)C2(CCN(CC(C)(c3ccc(F)cc3)C3OCCCO3)CC2)C1=O` (stereo unspecified): the growth inhibition in experiment [1] is -22.9%; in experiment [2] it was -18.9%; in experiment [3], -21.9%; in experiment [4] it was -5.3%; in experiment [5], -27.1%; in experiment [6] it was 8.95%.

Regarding `NCCN.NCCN.[Cl-].[O]=[Re]=[O]`, the growth inhibition was -8.05% in experiment [1]; -8.55% in experiment [2]; 6.4% in experiment [3]; -62.5% in experiment [4]; -22.4% in experiment [5]; -0.6% in experiment [6].

Consider `CCOP(=O)(OCC)Oc1cc(C)c(Cl)c(C)c1`, for which the growth inhibition was 10.2% in experiment [1]; -16.7% in experiment [2]; 4.15% in experiment [3]; 18.4% in experiment [4]; 16.9% in experiment [5]; -8.35% in experiment [6].

Take `CC(CC(C#N)(c1ccccc1)c1ccccc1)N1CCCCC1` (stereo unspecified): the growth inhibition in experiment [1] is 27.6%; in experiment [2], 14%; in experiment [3] it was -22.9%; in experiment [4], 12.1%; in experiment [5], 33.5%; in experiment [6], 27.4%.

As to `CCN1CCC(OC(=O)c2ccccc2)(c2nccc3ccccc23)CC1`, the growth inhibition in experiment [1] is -5.85%; in experiment [2] it was 0.95%; in experiment [3] it was 7.05%; in experiment [4], 9.05%; in experiment [5] it was 9.75%; in experiment [6], 8.9%.

Consider `C=CCC1(OC(C)=O)CCC2C3CCC4CC=CCC4(C)C3CCC21C` (stereo unspecified), for which the growth inhibition in experiment [1] was -9.9%; in experiment [2], 4.5%; in experiment [3], -8.85%; in experiment [4], -51.4%; in experiment [5], 1%; in experiment [6], -9.4%.

Regarding `NC(CCl)=NC1CN2CCC1CC2` (stereo unspecified), the growth inhibition was -22.5% in experiment [1]; -20.4% in experiment [2]; -13.2% in experiment [3]; 5.9% in experiment [4]; -32.1% in experiment [5]; -7.15% in experiment [6].

As for `CCN1CC2(C)CCC(OC)C34C5CC6CCC(O)(C5C(=O)O6)C(C(O)C23)C14` (stereo unspecified), the growth inhibition is -9.45% in experiment [1]; -44% in experiment [2]; 2% in experiment [3]; -0.5% in experiment [4]; -34.1% in experiment [5]; -57.7% in experiment [6].

Turning to `[CH3][Pb]([CH3])([CH3])[O]C(=O)c1ccc([N+](=O)[O-])cc1`, the growth inhibition is 28.7% in experiment [1]; -41% in experiment [2]; 25.1% in experiment [3]; 8.8% in experiment [4]; 1.15% in experiment [5]; 42.2% in experiment [6].

With `CN(C(=O)Oc1ccccc1)c1ccc(S(=O)(=O)F)cc1`, the growth inhibition is 97.8% (active) in experiment [1]; 98.7% (active) in experiment [2]; 98.8% (active) in experiment [3]; 96.4% (active) in experiment [4]; 98.5% (active) in experiment [5]; 98.7% (active) in experiment [6].
